DAX1 inh-1 – blocks DAX1 repression of SF-1 activated StAR promoter; HEK293T StAR-luciferase reporter, SF-1/DAX-1 repression relief; inhibition, % at 6.8 µM; 370,000 tested, 1.1% active;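 active means inhibition above the mean over all tested compounds plus 3 SD, cut at about 3.6% in these data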;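 further: 0% = DAX-1 cells with DMSO and 100% = cells lacking DAX-1 with DMSO; higher inhibition means more luminescence from relief of DAX-1 repression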
hgDAF-12 ag – agonists of H. glycines DAF-12 nuclear receptor; HEK293 GAL4-hgDAF12 UAS-luciferase reporter, agonist luminescence; normalized to butyrate control; AID 687014; activation, % at 6.8 µM; 370,000 tested, 1.8% active;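 active means activation above a cutoff set at the mean of all screened compounds plus 3 SD, cut at about 10% in these data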;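 further: 0% = DMSO wells and 100% = sodium butyrate wells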
hcDAF-12 act – activators of H. contortus DAF-12 nuclear receptor. HEK293 hcDAF-12 lit1-tk-luc reporter, luminescence; 0% DMSO, 100% Δ7-dafachronic acid. activation, % at 6.8 µM. 370,000 tested, 1.4% active;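 active means activation above the mean of all tested compounds plus 3 SD, cut at about 5.5% in these data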;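 further: 100% = response to 3 µM Δ7-dafachronic acid high control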
ssDAF12 agonist – activates DAF-12 receptor from parasite S. stercoralis | HEK293 ssDAF-12/GRIP1 lit1-tk-luc reporter, luminescence; % of 3 µM dafachronic acid response | activation, % at 6.8 µM | 370,000 tested, 1% active | AID 652126;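 active means activation above the mean over all tested compounds plus 3 SD, cut at about 0.9% in these data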;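 further: 0% = DMSO-only wells and 100% = 3 µM delta7-dafachronic acid wells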
DAX1 inh-2 – inhibits human nuclear receptor DAX1. P51843. HEK293 Gal4-DAX1 luciferase reporter, luminescence. inhibition, % at 6.75 µM. 340,000 tested, 0.99% active. AID 504766;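 active means inhibition above the mean over all tested compounds plus 3 SD, cut at about 4.2% in these data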;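 further: 0% = DAX1-transfected cells with DMSO and 100% = empty-vector control cells with DMSO; inhibition shows as a rise in luminescence from relieved DAX1 repression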
DAX1 inh confirm – confirmation of human DAX1 (NR0B1) inhibitors; HEK293T StAR-promoter luciferase reporter, SF-1/DAX-1 repression; 2,400 tested, 87% active; shares compounds with DAX1 inh-1; inhibition, % at 6.8 µM;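 active means inhibition above the average of every tested compound plus 3 SD, cut at about 3.8% in these data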;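 further: 0% = DAX-1 cells with DMSO and 100% = no DAX-1 control cells with DMSO; active compounds raise luminescence by relieving repression of the StAR reporter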
Target sequence (P51843 whole entry, looked up): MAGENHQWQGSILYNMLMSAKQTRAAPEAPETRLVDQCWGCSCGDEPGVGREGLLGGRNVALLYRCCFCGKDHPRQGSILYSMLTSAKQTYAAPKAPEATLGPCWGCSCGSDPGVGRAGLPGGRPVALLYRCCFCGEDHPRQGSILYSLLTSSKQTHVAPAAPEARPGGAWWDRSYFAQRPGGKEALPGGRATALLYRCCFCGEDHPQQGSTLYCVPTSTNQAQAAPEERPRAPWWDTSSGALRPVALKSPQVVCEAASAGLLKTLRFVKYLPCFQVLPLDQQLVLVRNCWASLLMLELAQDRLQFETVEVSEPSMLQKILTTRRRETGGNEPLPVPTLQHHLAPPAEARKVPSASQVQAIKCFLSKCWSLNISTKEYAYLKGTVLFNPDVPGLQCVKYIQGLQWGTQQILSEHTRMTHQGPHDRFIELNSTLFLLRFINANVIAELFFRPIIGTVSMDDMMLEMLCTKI
SF1 AF2mut Luc – counter-screen for DAX1 inhibitors: nonselective inhibitors with SF-1 AF2 mutant. shares compounds with DAX1 inh-1. HEK293 StAR-luciferase, luminescence. inhibition, % at 6.8 µM. 2,400 tested, 78% active. AID 652136;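 active means inhibition above the mean of all tested compounds plus 3 SD, cut at about 3% in these data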;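 further: 0% = DAX-1 transfected cells with DMSO and 100% = cells without DAX-1 with DMSO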
The depositor's hits bear a star; x = not tested or not shown. In the library only some 4.1% were active in any assay of this set; here they are far more common.

SMILES | DAX1 inh-1 | hgDAF-12 ag | hcDAF-12 act | ssDAF12 agonist | DAX1 inh-2 | DAX1 inh confirm | SF1 AF2mut Luc
Cc1cc(/C=C(\C#N)C(=O)NC2CCCCCC2)c(C)[nH]1 | 1 | 4 | 3 | -1 | 0 | x | x
CN1C(=O)CSc2ccc(NC(=O)N3CCc4ccccc43)cc21 | 5.9* | 9 | 3 | 0 | 2 | 6.3* | 2
O=C(Nc1ccc(OC(F)(F)F)cc1)Nc1nc2ncccn2c1-c1ccc(C(F)(F)F)cc1 | 0 | -1 | -1 | 0 | x | x | x
CCC(=O)[C@@H](C)[C@@H](OC(C)=O)[C@H](C)C[C@@H](C)[C@H]1OC(=O)C[C@@]2(O)CC=C(C)C(O2)C(C)=CCCC[C@H](O[C@H]2C[C@@H](OC(N)=O)[C@H](OC(C)=O)[C@@H](C)O2)C=C[C@H](C)C[C@H]1C | -1 | 2 | -1 | -1 | x | x | x
Cn1cccc1C(=O)OCC(=O)Nc1ccc2c(c1)OCCO2 | 7.1* | 11* | 4 | 0 | 0 | 12* | 7.0*
Cn1c2ccccc2c(=O)c2cc(NCCCN3CCOCC3)ccc21 | 5.1* | 11* | 4 | 0 | 4 | 15* | 10*
Cc1cccc(C(=O)NNC(=O)C2CCCCC2)c1O | 4.6* | 1 | 0 | -1 | 3 | 2 | 1
CC12CCC(=O)C=C1CCC1C2CCC2(C)C(c3csc(N)n3)CCC12 (stereo not drawn) | -4 | -7 | -4 | -2 | -4 | x | x
Cn1c(NCc2cccnc2)nc2cc(-c3ccc(C(=O)N4CCOCC4)cc3)sc2c1=O | -3 | -3 | -2 | -1 | x | x | x
COc1ccc(C(=O)NCCS(=O)(=O)NCCc2ccccc2)cc1 | 4.8* | 6 | 2 | 0 | 0 | 3.8* | 2
O=C1C=C(c2cccc(CO)c2)C[C@@H](c2ccc3c(c2)OCO3)C1 | -1 | 2 | -1 | -2 | -1 | x | x
c1ccc(-n2ncc3c(NC4CCCCCC4)ncnc32)cc1 | 5.7* | 11* | 0 | -1 | 5.9* | 10* | 5.7*
N#Cc1ccc(OCCCN2CCC(C(O)(C3=CCCC3)c3ccccc3)CC2)cc1 (stereo not drawn) | -1 | 3 | 0 | -1 | x | x | x
COc1cccc(-c2csc(NC(=O)C3CC3)n2)c1 | 5.2* | 12* | 5 | -1 | 2 | 7.0* | 5.8*
O=[N+]([O-])c1ccc(C=NN2CCCCCC2)cc1 | 6.7* | 10 | 4 | 0 | 5.6* | 6.9* | 5.7*
Cc1ccc2nc(-c3cccc(Br)c3)c(CC3CCCCC3)n2c1 | 6.4* | 13* | 5 | 0 | x | 5.1* | 5.6*
CCC1(CC)Nc2ccccc2C(=O)N1c1ccc(OC)cc1 | 3 | 10 | 3 | 1 | 2 | x | x
O=C(NCCc1ccccc1)C1=COCCO1 | 7.8* | 8 | 4 | -1 | 1 | 8.7* | 6.5*
COc1ccc(NS(=O)(=O)c2cccc(C(=O)NCC3(N4CCCCC4)CCCCC3)c2)cc1 | 7.8* | 4 | 1 | -1 | 1 | 10* | 5.4*
COc1ccc(C(=O)Nc2cccc(/C(C)=N\NC(=O)c3ccoc3C)c2)cc1OC | 12* | 13* | 3 | 0 | 2 | -1 | -2
Cc1ccc2nc(/N=C(\N)NC(=O)N3c4ccccc4Sc4ccccc43)nc(C)c2c1 | 0 | 0 | -3 | -2 | 0 | x | x
Cc1ccc(-c2nc3ccc(C)cn3c2Cc2ccccc2C(F)(F)F)cc1 | 5.7* | 12* | 3 | 0 | x | 5.0* | 4.1*
COC(=O)CSc1nnc(NC(=O)c2ccc3c(c2)OCO3)s1 | 4.7* | 7 | 3 | 0 | 0 | 8.7* | 3.5*
Cc1cc(N2CCCCC2)n2ncc(-c3ccccc3)c2n1 | 2 | 3 | 5 | -1 | -1 | x | x
O=C(Nc1cccc2ccccc12)c1ccco1 | -1 | 0 | 2 | -1 | x | x | x
COc1cccc2cc(-c3ccccc3)oc12 | 0 | 0 | -2 | -1 | x | x | x
